Several values for one entry are separate records, joined by “and”; a condition that tells them apart may be missing. Identical values can stand only once. Activity calls are given as the source filed them.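 Rule for the calls, unless noted: active = thallium flux through the channel raised or lowered by more than 3 SD from vehicle-only wells, actives on both sides; inactive = the rest.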
Legend:
[1] = P. berghei load reduction in hepatocytes – cell-based, HepG2, luciferase luminescence, HepG2 viability, primary screen (AID 624349; in the data active = parasite load remaining mostly below about 12%, no sharp cut-off; inactive = mostly above about 10%;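 note: 100% = mean of DMSO negative control wells on the same plate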); settings: P. berghei liver stage in HepG2, luciferase luminescence, concentration not given here; parasite load remaining: stronger effect = lower value; viability: measured here: HepG2 viability without parasites
[2] = signal quenchers or enhancers, Cy5 substrate/SSB – biochemical, NIH Clinical Collection, E. coli SSB, artefact control for HCV NS3 helicase inhibitor project (AID 743268; call rule not given here); settings: Cy5-oligo bound E. coli SSB, fluorescence interference
[3] = tested on: Hepatitis C virus NS3 helicase; test: blockers of NS3h binding to DNA – biochemical, fluorescence polarization, NIH Clinical Collection, primary screen (AID 743270; call rule not given here); settings: NS3 helicase binding to Cy5-dT15 DNA, stronger effect = higher value, concentration not given here
[4] = biological target: Single-stranded DNA-binding protein (Escherichia coli (strain K12)) (UniProt P0AGE0); test: SSB-ssDNA binding inhibitors – biochemical, fluorescence polarization, NIH Clinical Collection, counter-screen for HCV NS3 helicase inhibitor project (AID 743271; in the data active = inhibition above about 28%); settings: E. coli SSB-DNA binding, stronger effect = higher value, concentration not given here
[5] = compounds distorting NS3 helicase fluorescence signal – biochemical, NIH Clinical Collection, artefact control for HCV NS3 helicase inhibitor project (AID 743272; call rule not given here;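 note: HCV NS3 helicase with a Cy5 labelled single stranded DNA probe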); settings: fluorescence interference counterscreen, HCV NS3 helicase assay; stronger effect = lower value
[6] = modulation of C. elegans fzo-1 (AID 1259413; call rule not given here;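 note: fzo-1 mutant C. elegans worms in liquid wells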); settings: C. elegans fzo-1 modulator screen, mean read-out; stronger effect = higher value
[7] = MELAS cybrid and Rieske KO viability enhancers – cell-based, MELAS cybrids, Rieske KO mouse fibroblasts, CellTiter-Glo, primary screen (AID 1508586;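 active = mean z-score across replicates of 1.96 or higher in either the MELAS or the Rieske mutant cell line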;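 note: z relative to plate mean and SD of compound and empty wells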); settings: low glucose
F380Y = test: BK channel mutant inhibitors and activators – cell-based, U2OS BacMam, thallium flux, beta subunits, selectivity assay, profiling panel (AID 1259406); settings: U2OS BacMam BK variants, at 30 µM;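 note: initial slope of Thallos dye fluorescence rise after thallium is added; log ratio against the mean of 0.3% DMSO vehicle wells on the same plate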
F380Y/beta1 = test: as above; settings: U2OS BacMam BK variants, at 30 µM
F380Y/beta2Delta = test: as above; settings: U2OS BacMam BK variants, at 30 µM
F380Y/beta4 = test: as above; settings: U2OS BacMam BK variants, at 30 µM
[8] = biological target: Calcium-activated potassium channel subunit alpha-1 (Homo sapiens) + Leucine-rich repeat-containing protein 26 (Homo sapiens) (UniProt Q12791+Q2I0M4); test: as above; settings: U2OS BacMam BK variants, F380Y/Slo1WT/gamma1, at 30 µM
R275C = test: as above; settings: U2OS BacMam BK variants, at 30 µM
R275C/beta1 = test: as above; settings: U2OS BacMam BK variants, at 30 µM
R275C/beta2Delta = test: as above; settings: U2OS BacMam BK variants, at 30 µM
R275C/beta4 = test: as above; settings: U2OS BacMam BK variants, at 30 µM
R275C/Slo1WT/beta2 = test: as above; settings: U2OS BacMam BK variants, at 30 µM
[9] = EMT-state selective cytotoxicity in co-culture – imaging, PC-3E GFP, TEM4-18 mCherry, primary screen (AID 1345086;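 active = compounds killing one labelled cell type while sparing the other, by normalised counts and ratio limits, not self-fluorescent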;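 note: cells exposed to compound for 72 h before imaging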;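 for red/green cell ratio (normalised): normalised mesenchymal count divided by normalised epithelial count so high means epithelial killing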); settings: PC-3E GFP / TEM4-18 mCherry co-culture, imaging cell counts, at 1 µM
[10] = MELAS cybrid survival, CellTiter-Glo 48 h, stronger effect = higher value
[11] = Rieske KO mouse fibroblast survival, CellTiter-Glo 72 h

Sequence of Calcium-activated potassium channel subunit alpha-1 (Homo sapiens) + Leucine-rich repeat-containing protein 26 (Homo sapiens) (Q2I0M4 whole entry, looked up, one chain of several): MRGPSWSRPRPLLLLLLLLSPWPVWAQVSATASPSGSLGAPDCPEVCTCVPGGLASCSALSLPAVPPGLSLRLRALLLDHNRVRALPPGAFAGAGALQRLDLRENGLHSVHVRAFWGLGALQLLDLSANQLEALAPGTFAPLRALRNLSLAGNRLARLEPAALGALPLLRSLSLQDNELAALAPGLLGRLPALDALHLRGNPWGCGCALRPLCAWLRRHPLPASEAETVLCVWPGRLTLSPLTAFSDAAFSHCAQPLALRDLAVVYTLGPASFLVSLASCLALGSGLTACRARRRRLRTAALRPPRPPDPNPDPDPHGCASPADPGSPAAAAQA

CCOC(=O)c1ccc(OC(=O)CCCCCN=C(N)N)cc1
inactive: parasite load remaining [1] 117% and 36.3% | fluorescence ratio [2] 1.04 | inhibition [3] 0.4% | inhibition [4] -1.64% | fluorescence ratio [5] 0.95 | mean signal [6] 243 | z-score [7, 10] -0.35 and 0.272 | log fold change Tl+ flux (F380Y) -0.0684 | log fold change Tl+ flux (F380Y/beta1) -0.00638 | log fold change Tl+ flux (F380Y/beta2Delta) -0.0274 | log fold change Tl+ flux (F380Y/beta4) -0.0274 | log fold change Tl+ flux [8] 0.00659 | log fold change Tl+ flux (R275C) -0.063 | log fold change Tl+ flux (R275C/beta1) -0.0293 | log fold change Tl+ flux (R275C/beta2Delta) -0.0476 | log fold change Tl+ flux (R275C/beta4) -0.00905 | log fold change Tl+ flux (R275C/Slo1WT/beta2) -0.0477
0.185 and -0.0147: z-score [7, 11]
77.4% and 88.1%: viability [1]

CN1CC(=O)N2[C@H](c3ccc4c(c3)OCO4)c3[nH]c4ccccc4c3C[C@@H]2C1=O
1.08: normalised cell number ([9]; measured here: epithelial PC-3E GFP cell survival)
81.8%: viability [1]
inactive: parasite load remaining [1] 101% | fluorescence ratio [2] 1 | inhibition [3] -0.4% | inhibition [4] -0.1% | fluorescence ratio [5] 1 | mean signal [6] 261 | red/green cell ratio (normalised) ([9]; actives lie on both sides, counts scaled to control wells, 1 = unselective) 1 | log fold change Tl+ flux (F380Y) 0.0711 | log fold change Tl+ flux (F380Y/beta1) 0.0938 | log fold change Tl+ flux (F380Y/beta2Delta) 0.00366 | log fold change Tl+ flux (F380Y/beta4) 0.0361 | log fold change Tl+ flux [8] -0.0237 | log fold change Tl+ flux (R275C) -0.0348 | log fold change Tl+ flux (R275C/beta2Delta) 0.0543 | log fold change Tl+ flux (R275C/beta4) 0.0558 | log fold change Tl+ flux (R275C/Slo1WT/beta2) 0.00498
1.07: normalised cell number ([9]; measured here: mesenchymal TEM4-18 mCherry cell survival)
active: log fold change Tl+ flux (R275C/beta1) 0.198

Cc1cc2c(s1)Nc1ccccc1N=C2N1CCN(C)CC1
0.469 and -0.59 and 1.26: z-score [7, 11]
inactive: parasite load remaining [1] 58.8% and 82.2% and 32.6% | fluorescence ratio [2] 1.04 | inhibition [3] -1.19% | inhibition [4] -3.18% | fluorescence ratio [5] 1 | mean signal [6] 245 | z-score [7, 10] -0.362 and 0.328 and 0.46 | log fold change Tl+ flux (F380Y/beta1) 0.0857 | log fold change Tl+ flux (F380Y/beta2Delta) 0.0704 | log fold change Tl+ flux [8] -0.004 | log fold change Tl+ flux (R275C) -0.00393 | log fold change Tl+ flux (R275C/beta1) 0.000391 | log fold change Tl+ flux (R275C/beta2Delta) -0.0244 | log fold change Tl+ flux (R275C/beta4) -0.0479 | log fold change Tl+ flux (R275C/Slo1WT/beta2) 0.0472
active: log fold change Tl+ flux (F380Y) 0.136 | log fold change Tl+ flux (F380Y/beta4) 0.111
151% and 67.6% and 138%: viability [1]

Cc1cc(N=CN(C)C)c2ccccc2n1
inactive: log fold change Tl+ flux (F380Y) 0.0195 | log fold change Tl+ flux (F380Y/beta1) 0.00784 | log fold change Tl+ flux (F380Y/beta2Delta) 0.0182 | log fold change Tl+ flux (F380Y/beta4) -0.00491 | log fold change Tl+ flux [8] 0.00683 | log fold change Tl+ flux (R275C) 0.0312 | log fold change Tl+ flux (R275C/beta1) 0.046 | log fold change Tl+ flux (R275C/beta2Delta) 0.0104 | log fold change Tl+ flux (R275C/beta4) 0.0114 | log fold change Tl+ flux (R275C/Slo1WT/beta2) -0.0666

Reference: PubChem BioAssay
